# Assay results published in PubChem BioAssay (EPA / NIEHS).
# Records with an inconclusive call do not appear. Where a structure was tested more than once in an assay, its records may differ in their call. Active and inactive are the calls of the source. How the source made its calls, unless noted: active means hit-call score of the fitted dose curve at least 0.9, where 1 is the maximum; inactive means score below 0.9.
# Assays:
# [1] = target: Paired box protein Pax-6 (Homo sapiens) (UniProt P26367); experiment: ATG_Pax6_CIS: Attagene CIS-FACTORIAL HepG2 Assay for human Paired Box 6 (PAX6) (AID 2282956); conditions: HepG2 CIS-FACTORIAL PAX6 reporter transcription, RNA readout; actives raise or lower the signal
# Sequence of Paired box protein Pax-6 (Homo sapiens) (P26367 whole entry, looked up): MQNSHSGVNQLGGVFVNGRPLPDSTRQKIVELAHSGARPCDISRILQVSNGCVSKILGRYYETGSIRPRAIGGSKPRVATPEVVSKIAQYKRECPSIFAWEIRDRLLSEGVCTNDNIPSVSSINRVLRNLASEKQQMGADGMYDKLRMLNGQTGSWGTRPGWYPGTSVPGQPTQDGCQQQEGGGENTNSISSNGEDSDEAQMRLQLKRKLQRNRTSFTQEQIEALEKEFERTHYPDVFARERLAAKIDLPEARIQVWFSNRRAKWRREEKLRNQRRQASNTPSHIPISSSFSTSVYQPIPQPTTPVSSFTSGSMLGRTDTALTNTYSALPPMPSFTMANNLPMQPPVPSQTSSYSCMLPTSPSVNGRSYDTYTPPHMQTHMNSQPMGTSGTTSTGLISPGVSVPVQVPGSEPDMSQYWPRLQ
# Method in brief: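 Transient MRTU transfection of HepG2 → compound exposure 24 h → TriZol RNA, oligo(dT) RT → PCR, 6-FAM primer extension, HpaI cut → capillary electrophoresis; activity fitted both directions against DMSO.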
# [2] = ATG_PXRE_CIS: Attagene CIS-FACTORIAL HepG2 Assay for human Pregnane X Receptor Element (PXRE) (AID 2282957); conditions: HepG2 Attagene CIS-FACTORIAL PXRE reporter, mRNA; actives raise or lower the signal
# Method in brief: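 Cis-element reporter mRNA in human hepatoma HepG2 cells is measured 24 h post-dosing by RT-PCR, primer-extension labeling and capillary electrophoresis; gain or loss of signal is fitted relative to DMSO.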
# [3] = ATG_PPRE_CIS: Attagene CIS-FACTORIAL HepG2 Assay for human Peroxisome Proliferator-activated Response Element (PPRE) (AID 2282958); conditions: HepG2 PPRE cis-element reporter, Attagene transcription factor profiling; actives raise or lower the signal
# Method in brief: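 Endogenous PPRE-driven transcription is measured in HepG2 cells carrying transfected multi-reporter constructs. Reporter transcripts are quantified by RT-PCR, HpaI digestion and capillary electrophoresis 24 h after dosing. DMSO baseline, bidirectional fit.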
# [4] = ATG_RORE_CIS: Attagene CIS-FACTORIAL HepG2 Assay for human RAR-related Orphan Receptor Element (RORE) (AID 2282959); conditions: HepG2 Attagene cis-factorial RORE reporter, mRNA; actives raise or lower the signal
# Method in brief: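 RORE reporter transcripts reflecting endogenous factor activity were read after 24 h compound exposure of transfected HepG2 cells, using reverse transcription, PCR, fluorescent labelling and capillary electrophoresis sizing. Gain or loss fitted against DMSO.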
# [5] = ATG_Sox_CIS: Attagene CIS-FACTORIAL HepG2 Assay for human SRY-box transcription factor (SOX) (AID 2282960); conditions: HepG2 Attagene cis-factorial SOX reporter, mRNA; actives raise or lower the signal
# Method in brief: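 Reporter transcripts, measured by RT-PCR and capillary electrophoresis of labelled fragments, report endogenous SOX transcription factor activity. Transiently transfected human HepG2 cells receive chemical for 24 h; changes in either direction are fitted relative to DMSO.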
# [6] = target: Transcription factor Sp1 (Homo sapiens) (UniProt P08047); experiment: ATG_Sp1_CIS: Attagene CIS-FACTORIAL HepG2 Assay for human Specificity Protein 1 (Sp1) (AID 2282961); conditions: HepG2 Sp1 cis-reporter transcription, actives raise or lower the signal
# Sequence of Transcription factor Sp1 (Homo sapiens) (P08047 whole entry, looked up): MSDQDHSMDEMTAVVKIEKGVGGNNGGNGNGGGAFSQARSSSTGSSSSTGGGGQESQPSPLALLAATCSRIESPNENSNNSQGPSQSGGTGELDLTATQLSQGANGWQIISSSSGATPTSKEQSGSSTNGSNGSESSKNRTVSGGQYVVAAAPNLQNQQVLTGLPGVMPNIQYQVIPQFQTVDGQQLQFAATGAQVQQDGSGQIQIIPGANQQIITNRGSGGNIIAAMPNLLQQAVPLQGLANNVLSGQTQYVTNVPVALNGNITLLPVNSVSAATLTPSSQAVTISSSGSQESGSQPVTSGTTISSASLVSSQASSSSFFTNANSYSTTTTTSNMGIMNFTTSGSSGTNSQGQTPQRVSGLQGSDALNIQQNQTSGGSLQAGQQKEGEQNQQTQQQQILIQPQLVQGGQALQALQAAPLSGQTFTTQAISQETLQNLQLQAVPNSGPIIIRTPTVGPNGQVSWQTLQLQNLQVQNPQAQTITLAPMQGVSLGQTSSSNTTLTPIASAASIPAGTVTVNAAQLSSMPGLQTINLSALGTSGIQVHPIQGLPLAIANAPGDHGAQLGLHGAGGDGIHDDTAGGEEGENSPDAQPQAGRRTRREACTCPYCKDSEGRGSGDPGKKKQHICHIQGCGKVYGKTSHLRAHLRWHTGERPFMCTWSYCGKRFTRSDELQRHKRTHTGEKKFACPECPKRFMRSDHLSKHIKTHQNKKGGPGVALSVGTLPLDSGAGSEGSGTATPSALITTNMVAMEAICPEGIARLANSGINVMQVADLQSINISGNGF
# Method in brief: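 Read-out is reporter transcript level, measured by RT-PCR and fluorescent capillary electrophoresis after 24 h chemical treatment. System: transiently transfected HepG2 cells reporting endogenous transcription factor activity; gain or loss fitted against DMSO baseline.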
# [7] = ATG_SREBP_CIS: Attagene CIS-FACTORIAL HepG2 Assay for human Sterol Regulatory Element Binding (SREBP) (AID 2282962); conditions: HepG2 Attagene cis-factorial SREBP reporter, mRNA; actives raise or lower the signal
# Method in brief: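 Transfected HepG2 (cis-regulated reporter library, endogenous TFs) → compound 24 h → total RNA → oligo(dT) RT → reporter-specific PCR → FAM primer extension, HpaI cut → CE fluorescence. Fit bidirectional vs DMSO.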
# [8] = target: Signal transducer and activator of transcription 3 (Homo sapiens) (UniProt P40763); experiment: ATG_STAT3_CIS: Attagene CIS-FACTORIAL HepG2 Assay for human Signal Transducer and Activator of Transcription 3 (STAT3) (AID 2282963); conditions: HepG2, Attagene cis-factorial STAT3 reporter transcription; actives raise or lower the signal
# Sequence of Signal transducer and activator of transcription 3 (Homo sapiens) (P40763 whole entry, looked up): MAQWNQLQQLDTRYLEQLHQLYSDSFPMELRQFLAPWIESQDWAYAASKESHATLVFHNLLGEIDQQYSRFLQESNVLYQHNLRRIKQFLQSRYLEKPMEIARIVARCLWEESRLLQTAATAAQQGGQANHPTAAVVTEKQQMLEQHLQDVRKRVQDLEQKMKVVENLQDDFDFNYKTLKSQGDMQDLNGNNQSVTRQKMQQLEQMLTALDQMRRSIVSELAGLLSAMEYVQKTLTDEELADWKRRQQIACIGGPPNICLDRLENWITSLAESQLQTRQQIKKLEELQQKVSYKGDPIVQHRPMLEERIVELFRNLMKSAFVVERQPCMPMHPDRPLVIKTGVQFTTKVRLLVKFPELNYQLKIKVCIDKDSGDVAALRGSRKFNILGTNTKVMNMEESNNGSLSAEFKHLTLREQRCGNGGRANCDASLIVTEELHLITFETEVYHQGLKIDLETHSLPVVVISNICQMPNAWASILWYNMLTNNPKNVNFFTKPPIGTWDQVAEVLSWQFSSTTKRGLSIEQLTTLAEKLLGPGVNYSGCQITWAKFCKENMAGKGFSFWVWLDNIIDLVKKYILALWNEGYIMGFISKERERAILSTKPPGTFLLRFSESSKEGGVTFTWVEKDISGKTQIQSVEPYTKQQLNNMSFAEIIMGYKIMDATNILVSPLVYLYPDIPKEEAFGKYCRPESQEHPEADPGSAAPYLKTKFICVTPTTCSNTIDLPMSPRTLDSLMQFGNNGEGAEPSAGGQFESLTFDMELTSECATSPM
# Method in brief: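 Transcript-level reporter assay. HepG2 transient MRTU transfection, 24 h exposure, fluorescence detection after RT-PCR and CE; DMSO baseline.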
# [9] = ATG_TA_CIS: Attagene CIS-FACTORIAL HepG2 Assay for human TA Basal Promoter (AID 2282964); conditions: HepG2 Attagene CIS-factorial TA basal promoter reporter; actives raise or lower the signal
# Method in brief: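 HepG2 cells transiently transfected with multiple reporter units under cis promoter elements, reporting endogenous transcription factor activity; this endpoint tracks the TA basal promoter as background control. Reporter mRNA after 24 h dosing measured by RT-PCR/capillary electrophoresis; bidirectional fits versus DMSO.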
# [10] = ATG_TCF_b_cat_CIS: Attagene CIS-FACTORIAL HepG2 Assay for human T-Cell-Factor with beta-catenin (TCF/b-cat) (AID 2282965); conditions: HepG2 TCF/beta-catenin cis-reporter transcription, actives raise or lower the signal
# Method in brief: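 HepG2 cells transiently transfected with multiple cis-promoter-regulated reporter transcription units, so endogenous transcription factor activity is measured. Reporter mRNA read 24 hours after dosing by RT-PCR, fluorescent labelling and capillary electrophoresis; bidirectional fitting against DMSO.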
# [11] = ATG_TAL_CIS: Attagene CIS-FACTORIAL HepG2 Assay for human TAL Basal Promoter (AID 2282966); conditions: HepG2 Attagene cis-factorial TAL promoter reporter; actives raise or lower the signal;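 further: background control endpoint measuring basal TAL promoter reporter mRNA not a specific factor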
# Method in brief: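 In this cell-based multiplex, HepG2 liver cells bearing cis-promoter reporter constructs are dosed for 24 hours. Total RNA is reverse-transcribed and amplified, labelled fragments are sized by capillary electrophoresis, and signal changes are fitted bidirectionally versus DMSO.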
# [12] = ATG_TGFb_CIS: Attagene CIS-FACTORIAL HepG2 Assay for human Transforming Growth Factor (TGF) (AID 2282967); conditions: HepG2 Attagene CIS TGFb reporter, mRNA transcription; actives raise or lower the signal
# Method in brief: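 HepG2 cells transiently transfected with cis-promoter-driven multiple reporter units measure endogenous TF activity; reporter mRNA quantified at 24 h by RT-PCR, FAM labeling, HpaI digestion and capillary electrophoresis. Bidirectional fit vs DMSO.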
# [13] = ATG_VDRE_CIS: Attagene CIS-FACTORIAL HepG2 Assay for human Vitamin D Receptor Element (VDRE) (AID 2282968); conditions: HepG2 VDRE cis-reporter transcription, actives raise or lower the signal
# Method in brief: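 RT-PCR/CE readout of reporter mRNA; HepG2, transient transfection, 24 h dosing; DMSO baseline; bidirectional analysis.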
# [14] = target: Estrogen receptor (Homo sapiens) (UniProt P03372); experiment: ATG_ERa_TRANS: Attagene TRANS-FACTORIAL HepG2 Assay for human Estrogen Receptor alpha (ERa) (AID 2282970; active means hit-call score of the fitted dose curve at least 0.9, where 1 is the maximum); conditions: HepG2 Attagene TRANS ERa GAL4 reporter, mRNA
# Sequence of Estrogen receptor (Homo sapiens) (P03372 whole entry, looked up, the tested form may be a part): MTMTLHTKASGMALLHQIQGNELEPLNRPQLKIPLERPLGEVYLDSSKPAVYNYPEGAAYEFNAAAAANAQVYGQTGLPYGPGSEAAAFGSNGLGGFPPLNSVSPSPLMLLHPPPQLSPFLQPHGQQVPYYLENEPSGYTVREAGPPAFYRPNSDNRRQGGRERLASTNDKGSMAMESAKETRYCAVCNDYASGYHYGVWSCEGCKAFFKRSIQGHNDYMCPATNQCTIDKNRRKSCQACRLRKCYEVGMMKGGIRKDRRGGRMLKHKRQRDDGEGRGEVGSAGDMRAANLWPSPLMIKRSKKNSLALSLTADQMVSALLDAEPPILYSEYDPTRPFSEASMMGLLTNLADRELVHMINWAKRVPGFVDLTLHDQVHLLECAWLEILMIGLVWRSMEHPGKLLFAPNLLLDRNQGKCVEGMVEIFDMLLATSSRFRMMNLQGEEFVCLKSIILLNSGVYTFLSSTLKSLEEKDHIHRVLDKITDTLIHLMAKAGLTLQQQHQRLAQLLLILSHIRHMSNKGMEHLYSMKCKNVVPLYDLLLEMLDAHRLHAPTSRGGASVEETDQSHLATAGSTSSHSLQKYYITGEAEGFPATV
# Method in brief: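 After 24 h of compound treatment, RNA from HepG2 cells bearing transfected GAL4-UAS reporter constructs is converted to cDNA, amplified and fluorescently labelled. Capillary electrophoresis resolves the ERa-linked reporter; DMSO serves as negative control.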
# [15] = target: X-box-binding protein 1 (Homo sapiens) (UniProt P17861); experiment: ATG_Xbp1_CIS: Attagene CIS-FACTORIAL HepG2 Assay for human X-box Binding Protein 1 (XBP1) (AID 2282972); conditions: HepG2 XBP1 cis-element reporter, Attagene multiplex; actives raise or lower the signal
# Sequence of X-box-binding protein 1 (Homo sapiens) (P17861 whole entry, looked up): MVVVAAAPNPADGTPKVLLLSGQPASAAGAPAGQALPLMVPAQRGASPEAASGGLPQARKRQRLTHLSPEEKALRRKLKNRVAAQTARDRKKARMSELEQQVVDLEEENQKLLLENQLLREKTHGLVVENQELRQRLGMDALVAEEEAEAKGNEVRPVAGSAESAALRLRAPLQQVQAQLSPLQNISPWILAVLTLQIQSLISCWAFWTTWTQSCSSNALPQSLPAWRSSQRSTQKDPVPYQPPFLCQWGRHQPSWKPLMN
# Method in brief: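 HepG2, transient MRTU transfection (cis-promoter driven), 24 h compound exposure. Total RNA → oligo(dT) RT → PCR → 6-FAM labeling → HpaI cut → CE. Bidirectional fit vs DMSO.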
# [16] = ATG_GAL4_TRANS: Attagene TRANS-FACTORIAL HepG2 Assay for GAL4 (Internal Marker) (AID 2282976; active means hit-call score of the fitted dose curve at least 0.9, where 1 is the maximum); conditions: HepG2 Attagene TRANS GAL4 internal marker reporter
# Method in brief: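 RT-PCR/capillary electrophoresis readout of reporter mRNA. HepG2, transient MRTU transfection (GAL4-UAS reporters), 24 h compound exposure. Background-control endpoint, positive direction vs DMSO baseline.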
# [17] = target: Nuclear receptor subfamily 1 group I member 3 (Homo sapiens) (UniProt Q14994); experiment: ATG_CAR_TRANS: Attagene TRANS-FACTORIAL HepG2 Assay for human Constitutive Androstane Receptor (CAR) (AID 2282969; active means hit-call score of the fitted dose curve at least 0.9, where 1 is the maximum;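 further: activators raise reporter mRNA above DMSO so AC50 marks induction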); conditions: HepG2 Attagene TRANS-FACTORIAL CAR reporter
# Sequence of Nuclear receptor subfamily 1 group I member 3 (Homo sapiens) (Q14994 whole entry, looked up, the tested form may be a part): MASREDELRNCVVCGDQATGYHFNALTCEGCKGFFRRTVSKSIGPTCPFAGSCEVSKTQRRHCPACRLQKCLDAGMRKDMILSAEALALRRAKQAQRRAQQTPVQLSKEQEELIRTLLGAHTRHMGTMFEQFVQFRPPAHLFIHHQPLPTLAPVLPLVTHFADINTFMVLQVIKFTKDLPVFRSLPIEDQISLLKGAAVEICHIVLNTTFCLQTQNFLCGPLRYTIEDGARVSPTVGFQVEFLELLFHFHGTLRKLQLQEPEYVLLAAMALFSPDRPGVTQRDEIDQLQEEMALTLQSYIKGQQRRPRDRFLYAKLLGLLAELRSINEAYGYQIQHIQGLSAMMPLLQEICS
# Method in brief: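 HepG2 cells transiently transfected with multiplexed GAL4-UAS reporter units expressing chimeric NR-Gal4 proteins; compound exposure 24 h. Reporter mRNA measured by RT-PCR, 6-FAM labelling, HpaI digestion and capillary electrophoresis; gain-of-signal fitted against DMSO baseline.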
# [18] = ATG_M_19_TRANS: Attagene TRANS-FACTORIAL HepG2 Assay for M19 Transcription Factor (Internal Marker) (AID 2282974; active means hit-call score of the fitted dose curve at least 0.9, where 1 is the maximum); conditions: HepG2 Attagene TRANS-FACTORIAL M19 internal marker reporter
# Method in brief: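 Background-control readout: after 24 h chemical exposure of transfected HepG2 carrying GAL4-driven reporter units, RNA was reverse-transcribed, amplified, fluorescently labeled and sized by capillary electrophoresis; gain-of-signal fit against DMSO.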
# [19] = target: Steroid hormone receptor ERR1 (Homo sapiens) (UniProt P11474); experiment: ATG_ERRa_TRANS: Attagene TRANS-FACTORIAL HepG2 Assay for human Estrogen-Related Receptor alpha (ERRa) (AID 2282971; active means hit-call score of the fitted dose curve at least 0.9, where 1 is the maximum); conditions: HepG2 Attagene TRANS reporter, ERRa transactivation
# Sequence of Steroid hormone receptor ERR1 (Homo sapiens) (P11474 whole entry, looked up, the tested form may be a part): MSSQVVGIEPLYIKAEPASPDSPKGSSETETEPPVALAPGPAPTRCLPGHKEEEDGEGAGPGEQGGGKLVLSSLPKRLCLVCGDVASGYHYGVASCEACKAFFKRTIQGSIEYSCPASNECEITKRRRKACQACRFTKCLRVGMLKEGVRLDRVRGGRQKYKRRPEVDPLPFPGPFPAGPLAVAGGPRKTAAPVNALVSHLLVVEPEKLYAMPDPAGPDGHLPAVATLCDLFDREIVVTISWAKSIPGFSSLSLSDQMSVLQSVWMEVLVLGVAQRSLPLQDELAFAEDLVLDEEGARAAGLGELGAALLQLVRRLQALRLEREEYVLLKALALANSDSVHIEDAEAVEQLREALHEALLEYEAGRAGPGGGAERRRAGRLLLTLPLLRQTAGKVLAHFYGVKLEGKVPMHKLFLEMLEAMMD
# Method in brief: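 Transfected HepG2, 24 h dosing, ERRa-Gal4 chimera driving GAL4-UAS reporter. Readout: reporter mRNA via RT-PCR plus capillary electrophoresis (fluorescence). Positive direction vs DMSO control.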
# [20] = target: Estrogen-related receptor gamma (Homo sapiens) (UniProt P62508); experiment: ATG_ERRg_TRANS: Attagene TRANS-FACTORIAL HepG2 Assay for human Estrogen-Related Receptor gamma (ERRg) (AID 2282977; active means hit-call score of the fitted dose curve at least 0.9, where 1 is the maximum;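 further: hits increase reporter signal over DMSO so potencies reflect activators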); conditions: HepG2 Attagene TRANS reporter, ERRg transactivation
# Sequence of Estrogen-related receptor gamma (Homo sapiens) (P62508 whole entry, looked up, the tested form may be a part): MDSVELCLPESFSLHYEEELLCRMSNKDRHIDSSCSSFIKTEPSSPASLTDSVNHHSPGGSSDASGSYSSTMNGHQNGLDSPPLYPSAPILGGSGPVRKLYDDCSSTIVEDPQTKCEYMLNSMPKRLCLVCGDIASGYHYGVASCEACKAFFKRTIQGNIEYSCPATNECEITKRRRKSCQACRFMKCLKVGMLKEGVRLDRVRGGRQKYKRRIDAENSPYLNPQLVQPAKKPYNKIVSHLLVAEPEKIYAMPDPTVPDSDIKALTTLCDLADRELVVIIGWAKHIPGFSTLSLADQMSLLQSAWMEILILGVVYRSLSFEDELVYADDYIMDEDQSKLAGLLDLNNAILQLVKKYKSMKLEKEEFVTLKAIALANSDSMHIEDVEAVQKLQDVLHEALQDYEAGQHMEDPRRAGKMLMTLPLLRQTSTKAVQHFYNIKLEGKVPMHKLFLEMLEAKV
# Method in brief: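 Transfect HepG2 with multiple GAL4-UAS reporter transcription units; dose chemicals 24 h; isolate RNA, reverse-transcribe with oligo(dT), PCR-amplify, label with 6-FAM, digest with HpaI; size fragments by capillary electrophoresis. DMSO serves as negative control.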
structure (smiles),measurement,setting,value
O=C(O)c1[nH]n(-c2ccc(S(=O)(=O)O)cc2)c(=O)c1N=Nc1ccc(S(=O)(=O)O)cc1,outcome,[1],inactive
same,AC50,[2],69.5 µM (active)
same,outcome,[3],inactive
same,outcome,[4],inactive
same,outcome,[5],inactive
same,outcome,[6],inactive
same,outcome,[7],inactive
same,outcome,[8],inactive
same,outcome,[9],inactive
same,outcome,[10],inactive
same,outcome,[11],inactive
same,outcome,[12],inactive
same,outcome,[13],inactive
same,outcome,[14],inactive
same,outcome,[15],inactive
same,outcome,[16],inactive
O=C(O)c1cccnc1,outcome,[1],inactive
same,outcome,[2],inactive
same,outcome,[3],inactive
same,outcome,[4],inactive
same,outcome,[5],inactive
same,outcome,[6],inactive
same,outcome,[7],inactive
same,outcome,[8],inactive
same,outcome,[9],inactive
same,outcome,[10],inactive
same,outcome,[11],inactive
same,outcome,[12],inactive
same,outcome,[17],inactive
same,AC50,[15],25.2 µM (active)
same,outcome,[15],inactive
same,outcome,[18],inactive
same,outcome,[16],inactive
NC1CCCCC1,outcome,[1],inactive
same,outcome,[2],inactive
same,outcome,[3],inactive
same,outcome,[4],inactive
same,outcome,[5],inactive
same,outcome,[6],inactive
same,outcome,[7],inactive
same,outcome,[8],inactive
same,outcome,[9],inactive
same,outcome,[10],inactive
same,outcome,[11],inactive
same,outcome,[12],inactive
same,outcome,[13],inactive
same,outcome,[15],inactive
same,outcome,[16],inactive
C/C=C/C=C/C(=O)O,outcome,[1],inactive
same,AC50,[2],36.7 µM (active)
same,outcome,[2],inactive
same,outcome,[3],inactive
same,outcome,[4],inactive
same,outcome,[5],inactive
same,outcome,[6],inactive
same,outcome,[8],inactive
same,outcome,[9],inactive
same,outcome,[10],inactive
same,outcome,[11],inactive
same,outcome,[12],inactive
same,outcome,[13],inactive
same,outcome,[17],inactive
same,outcome,[15],inactive
same,outcome,[18],inactive
same,outcome,[16],inactive
CC(C)c1cccc(C(C)C)c1,outcome,[1],inactive
same,outcome,[2],inactive
same,outcome,[3],inactive
same,outcome,[4],inactive
same,outcome,[5],inactive
same,outcome,[6],inactive
same,outcome,[7],inactive
same,outcome,[8],inactive
same,outcome,[9],inactive
same,outcome,[10],inactive
same,outcome,[11],inactive
same,outcome,[12],inactive
same,outcome,[13],inactive
same,outcome,[19],inactive
same,outcome,[15],inactive
same,outcome,[18],inactive
Oc1ccccc1O,outcome,[1],inactive
same,outcome,[2],inactive
same,outcome,[3],inactive
same,AC50,[4],23.2 µM (active)
same,outcome,[5],inactive
same,outcome,[6],inactive
same,outcome,[7],inactive
same,outcome,[8],inactive
same,outcome,[9],inactive
same,outcome,[10],inactive
same,outcome,[11],inactive
same,outcome,[12],inactive
same,AC50,[13],27.5 µM (active)
same,outcome,[17],inactive
same,AC50,[15],35.7 µM (active)
same,outcome,[18],inactive
CC(C)COC(=O)CCCCC(=O)OCC(C)C,outcome,[1],inactive
same,outcome,[2],inactive
same,outcome,[3],inactive
same,outcome,[4],inactive
same,outcome,[5],inactive
same,outcome,[6],inactive
same,outcome,[7],inactive
same,outcome,[8],inactive
same,outcome,[9],inactive
same,outcome,[10],inactive
same,outcome,[11],inactive
same,outcome,[12],inactive
same,outcome,[13],inactive
same,outcome,[15],inactive
same,outcome,[18],inactive
CC(COCC(C)OC(=O)c1ccccc1)OC(=O)c1ccccc1 (centres undefined),outcome,[1],inactive
same,AC50,[2],35.3 µM (active)
same,outcome,[3],inactive
same,outcome,[4],inactive
same,outcome,[5],inactive
same,outcome,[6],inactive
same,outcome,[7],inactive
same,outcome,[8],inactive
same,outcome,[9],inactive
same,outcome,[10],inactive
same,outcome,[11],inactive
same,outcome,[12],inactive
same,outcome,[13],inactive
same,outcome,[17],inactive
same,outcome,[19],inactive
same,outcome,[15],inactive
same,outcome,[20],inactive
